Measured values from paper PMC4552634, “A New Set of Chemical Starting Points with Plasmodium falciparum Transmission-Blocking Potential for Antimalarial Drug Discovery” (PLoS ONE, 2015).
Like-named read-outs stand apart in the source and are kept apart here. Out of some 13,000 compounds screened, about 3,200 (25%) showed an effect of 50% or more. The list shows a part of the results.

Test system: P. falciparum stage V gametocytes
Set-up: BacTiter-Glo ATP luminescence viability of purified stage V gametocytes in 384-well plates, per cent inhibition versus DMSO
Conditions: 48 h, 5 µM, inhibitor

With COc1cccc(-c2ccc(O)c(CNCCc3cccc(F)c3)c2)n1 [TCMDC-124645] the “% Inhibition” value was 3.898%.
For COc1ccc2c(C)cc(NCCCN(C)C)nc2c1 [TCMDC-124046], the “% Inhibition” value was 8.685%.
For Cn1nc(C(F)(F)F)cc1-c1ccc(C(=O)NC2CCC(CN3CCC(c4c[nH]c5ccccc45)CC3)CC2)s1 (stereo not drawn) [TCMDC-140355], the “% Inhibition” value was 118.2%.
For COc1ccc(Cn2cncc2CN(CCC(C)C)C(=O)c2ccc(Cl)nc2Cl)cc1 [TCMDC-132536], the “% Inhibition” value was 21.31%.
COc1ccc2ncc(F)c(CCN3CC(O)C(CNCc4nc5c(cc4Cl)OCC(=O)N5)C3)c2n1 (stereo not drawn) [TCMDC-136079] was tested, and the “% Inhibition” value (% Inhibition) was 2.766%.
With CN1CCN(CCCCCCNc2c3ccccc3nc3ccccc23)CC1 [TCMDC-137542] the “% Inhibition” value was 98.34%.
For Oc1ccccc1CNCC(O)c1cc(C(F)(F)F)cc(C(F)(F)F)c1 (stereo not drawn) [TCMDC-140304], the “% Inhibition” value was -68.09%.
c1ccc2c(c1)CN(Cc1ccsc1)CC1(CCN(Cc3c[nH]c4cnccc34)CC1)O2 [TCMDC-133374] was tested, and the “% Inhibition” value was -8.367%.
With Cn1cnc2c(SCc3ccc(OCc4ccccc4)cc3)ncnc21 [TCMDC-136496] the “% Inhibition” value was -19.47%.
For COc1c(C2CCN(CCCCNC(=O)c3ccc(-c4ccc(C#N)cc4)c(O)c3)CC2)ccc2c1CCCC2 [TCMDC-138682], the “% Inhibition” value was 69.72%.
For COc1cc(C2=NN(S(=O)(=O)c3c(Cl)cc(Cl)cc3Cl)CCCC2)ccc1Cl [TCMDC-136212], the “% Inhibition” value was -48.52%.
Oc1ccc(CCNc2nc(N/N=C/c3ccc(Cl)cc3)nc(N3CCNCC3)n2)cc1 [TCMDC-138543] was tested, and the “% Inhibition” value was -10.01%.
In the case of CCc1cn2c3c(cc(C(=O)N[C@@H](Cc4ccccc4)[C@H](O)CNC4CCOCC4)cc13)N(C(C)C)S(=O)(=O)CC2 [TCMDC-135506], the “% Inhibition” value is reported as 37.66%.
COc1ccc(-c2ccc(NC(=O)c3cccc(F)c3)cc2)cc1CN1CCCN(C)CC1 [TCMDC-132528] was tested, and the “% Inhibition” value was 79.48%.
With CCNc1cc(C)nc(Nc2ccc(NC(=O)c3ccccc3Br)cc2)n1 [TCMDC-124985] the “% Inhibition” value was 22.04%.
With C=CCOC(=O)N1CCC(CNCc2cccc(-c3ccc(-c4nc5cccc(C)c5[nH]4)cc3)c2)C1.O=C(O)C(F)(F)F (stereo not drawn) [TCMDC-133040] the “% Inhibition” value was 4.148%.
In the case of C=CCN(c1nc(NC)nc(NCc2c(OC)cccc2OC)n1)C1CCCC1 [TCMDC-134844], the “% Inhibition” value is reported as -44.26%.
With COc1ccc2nccc([C@@H](O)CN3CCC(NCc4cc5cc(C)ccc5s4)CC3)c2c1 [TCMDC-140682] the “% Inhibition” value was 12.73%.
In the case of Fc1ccc(-c2csc3ncnc(Cl)c23)cc1 [TCMDC-125317], the “% Inhibition” value is reported as 5.052%.
In the case of C#CCCC(=O)Nc1cccc(-c2cccc(-c3nc4c(C)cccc4[nH]3)c2)c1 [TCMDC-136857], the “% Inhibition” value is reported as 61.5%.
For Cn1nc(-c2cccc(CN[C@@H]3CCc4ccc(O)cc43)c2)c2cnc(NC3CCCC3)nc21 [TCMDC-135032], the “% Inhibition” value was -0.5073%.
In the case of Cl.c1ccc2c(Nc3ccc(Oc4ccc(Nc5c6ccccc6nc6ccccc56)cc4)cc3)c3ccccc3nc2c1 [TCMDC-124284], the “% Inhibition” value is reported as 101.1%.
O=C(NCc1ccccc1)c1ccc(C(=O)NCC2CNCCO2)cc1 (stereo not drawn) [TCMDC-136507] was tested, and the “% Inhibition” value was 8.876%.
For N#Cc1ccc(NC(=NCc2ccc(Cl)cc2Cl)Nc2cccc(Cl)c2Cl)c(O)c1 [TCMDC-140224], the “% Inhibition” value was -0.417%.
In the case of CC(C)CNCc1ccc(-c2cccc(CN(C(=O)NC3CCCCC3)C3CCN(Cc4ccccc4)CC3)c2)cc1 [TCMDC-140628], the “% Inhibition” value is reported as 92.69%.
With Cc1cccc(NC(=O)NC2CCN(CCCCCNC(=O)/C=C/c3ccc(Cl)c(Cl)c3)CC2)c1 [TCMDC-135702] the “% Inhibition” value was -17.93%.
With COc1ccc2ncc(F)c(CCN3CC[C@@H](CNCc4cc5c(cn4)OCS5)C3)c2n1 [TCMDC-135643] the “% Inhibition” value was 33.53%.
With Cc1ccc(C2CCN(CCCCNC(=O)c3ccc(-c4ccc(C#N)cc4)cc3)CC2)c(O)c1 [TCMDC-138658] the “% Inhibition” value was -70.86%.
For Cc1cc(N[C@@H](CC(C)C)C(=O)Nc2ccccc2)nc(NCCc2ccc(F)cc2)n1 [TCMDC-134797], the “% Inhibition” value was 10.71%.
In the case of O=C(Cn1c(SCc2cccc(F)c2F)cc(=O)c2ccccc21)N(Cc1ccc(-c2ccc(C(F)(F)F)cc2)cc1)C1CCN(CCO)CC1 [TCMDC-141705], the “% Inhibition” value is reported as 107.3%.
With CCOC(=O)N[C@@H]1CN[C@@H](C#Cc2cc3c(Nc4ccc(OCc5cccc(F)c5)c(Cl)c4)ncnc3s2)C1 [TCMDC-135402] the “% Inhibition” value was -37.93%.
With FC(F)(F)c1ccc2[nH]c(-c3ccc(-c4cccc(CNCC5CCCO5)c4)cc3)nc2c1.O=C(O)C(F)(F)F (stereo not drawn) [TCMDC-133095] the “% Inhibition” value was -18.46%.
CCNc1cc(C)nc(Nc2ccc(NC(=O)c3ccc(OC)c(OC)c3)cc2)n1 [TCMDC-124987] was tested, and the “% Inhibition” value was 8.373%.
For c1ccc(CNc2nc(NCCN3CCCCC3)nc3ccccc23)cc1 [TCMDC-137554], the “% Inhibition” value was 18.64%.
O=C(C=Cc1cn(-c2ccccc2)nc1-c1ccccc1)N1CCN(c2ccncc2)CC1 [TCMDC-125256] was tested, and the “% Inhibition” value was 13.7%.
For CCc1ccc(OCCCON2C(N)=NC(N)=NC2(C)C)cc1 [TCMDC-131321], the “% Inhibition” value was 2.956%.
CCOc1ccc(C(C)NC(=O)C2COc3ccccc3O2)cc1OCC (stereo not drawn) [TCMDC-125018] was tested, and the “% Inhibition” value was 78.92%.
With O=C(NCC(CCN1CCC(c2c[nH]c3ccccc23)CC1)c1ccccc1)Nc1ccc(Cl)c(Cl)c1 (stereo not drawn) [TCMDC-139626] the “% Inhibition” value was 1.901%.
In the case of Brc1cc(Br)c2c(c1)C(NCCCNC1CCNc3c(Br)cc(Br)cc31)CCN2 (stereo not drawn) [TCMDC-140067], the “% Inhibition” value is reported as -3.983%.
In the case of CN(C)CCC1CCCc2ccc(NC(=O)Nc3ccc(-c4ccncc4)c4ccccc34)cc21 (stereo not drawn) [TCMDC-139156], the “% Inhibition” value is reported as -24.46%.
COc1ccc(NC(=O)Nc2ccc(-c3cccc(-c4nc5c(C)cccc5[nH]4)c3)cc2)cc1 [TCMDC-133245] was tested, and the “% Inhibition” value was -21.29%.
CN(C)c1ccc(CN2CCC(NC(=O)c3ccc(-c4ccccc4F)s3)CC2)cc1 [TCMDC-134326] was tested, and the “% Inhibition” value was -40.45%.
In the case of Cc1ccc(C(=O)NC2CC2)cc1-c1ccc2c(cnn2S(=O)(=O)c2ccc(F)cc2)c1 [TCMDC-138772], the “% Inhibition” value is reported as 31.89%.
Cc1ccc(CN2CCN(Cc3cccc(NC(=O)c4cccs4)c3)CC2)cc1C [TCMDC-141888] was tested, and the “% Inhibition” value was 86.1%.
In the case of CC1(C)N=C(N)N=C(N)N1OCCCc1cccc(C(F)(F)F)c1 [TCMDC-131651], the “% Inhibition” value is reported as -2.569%.
